By AC50 is commonly meant the midpoint of the concentration-response curve, whichever way the signal moves.

We go through 49 compounds from PubChem BioAssay AID1851 (National Center for Advancing Translational Sciences (NCATS), 2009).

Molecules are shown by their SMILES. Among all 16,000 compounds or so, about 5,700 (36%) were called active. Roughly 24% stayed inconclusive and do not appear here. Calls come from the whole dose curve; as a rule, active = well fitted curve in the direction sought with a large enough effect; inconclusive = small, poorly fitted or top-dose-only effect, or effect the other way; inactive = no such curve, though single readings can be large or run the other way. The list shows a part of the results.
% is set by controls: 0 for no effect and ±100 for the full control effect.

Chain of Cytochrome P450 1A2 (Homo sapiens) (P05177 whole entry, looked up): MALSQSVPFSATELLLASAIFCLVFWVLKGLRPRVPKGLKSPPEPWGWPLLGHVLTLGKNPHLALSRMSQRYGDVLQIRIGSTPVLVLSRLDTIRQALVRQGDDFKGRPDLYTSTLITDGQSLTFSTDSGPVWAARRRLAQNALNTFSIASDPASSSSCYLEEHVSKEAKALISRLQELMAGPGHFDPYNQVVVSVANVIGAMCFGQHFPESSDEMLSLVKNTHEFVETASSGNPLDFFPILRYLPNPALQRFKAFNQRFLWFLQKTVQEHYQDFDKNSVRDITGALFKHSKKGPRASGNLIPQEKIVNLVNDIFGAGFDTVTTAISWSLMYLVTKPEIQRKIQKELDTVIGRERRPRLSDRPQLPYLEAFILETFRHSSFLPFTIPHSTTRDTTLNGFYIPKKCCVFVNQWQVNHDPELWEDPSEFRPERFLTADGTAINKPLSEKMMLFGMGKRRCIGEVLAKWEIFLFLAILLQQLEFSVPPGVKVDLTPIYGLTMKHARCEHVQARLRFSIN

The assay addresses Cytochrome P450 1A2 (Homo sapiens) (UniProt P05177). Description: Cytochrome panel assay with activity outcomes. As to conditions: recombinant CYP, pro-luciferin dealkylation, luminescence, p450-cyp1a2; series mostly up to 57.1 µM; activity, negative = inhibition: at the top concentration. How it is done: The P450 gene superfamily is involved in the metabolism and clearance of xenobiotics. This assay used various human CYP P450 isozymes to measure the dealkylation of various pro-luciferin substrates to luciferin. The luciferin is then measured by luminescence after the addition of a luciferase detection reagent. Pro-luciferin substrate concentration in the assay was equal to its KM for its CYP P450 isozyme. Inhibitors and some substrates limit the production of luciferin, and decrease measured luminescence.
NCGC Assay Protocol Summary:
1, Reagent, 2 uL, Isozyme and Pro-Luciferin
2, Library compounds, 23 nl, 40 uM to 0.24 nM dilution series
3, Controls, 23 nl, Isozyme specific inhibitor
4, Reagent, 2 uL, NADPH regeneration solution
5, Incubation time, 60 min, Isozyme specific temperature
6, Reagent, 4ul, Detection reagent
7, Incubation time, 20 min, Isozyme specific temperature
8, Detection, 1 sec, ViewLux luminescent read
The luciferase-based P450-GloTM Screening Systems were obtained from Promega (Madison, WI) for CYP 1A2 (V9770), CYP 2C9 (V9790), CYP2 C19 (V9880), CYP 2D6 (V9890), and CYP 3A4 Luciferin-PPXE (V9910) and were adapted for 1,536-well microplates and an automated protocol. The control compounds furafylline for 1A2 (F124), sulfaphenazole for CYP 2C9 (S0758), ketoconazole for CYP 2C19 (K1003), quinidine for 2D6 (Q3625), and ketoconazole for 3A4 (K1003) were purchased from Sigma Aldrich (St. Louis, MO). Recombinant P450 enzymes were obtained from baculovirus constructs expressed in insect cells (BD/Gentest).
Medium-binding white solid Kalypsys plates used. Mixtures kept on ice. 1A2: 10 nM 1A2, 100 uM Luc-ME, 100 mM KPO4; 2C9: 10 nM 2C9, 100 uM Luc-H, 25 mM KPO4; 2C19: 5 nM 2C19, 10 uM Luc-H EGE, 50 mM KPO4; 2D6: 5 nM 2D6, 30 uM Luc-ME EGE, 100 mM KPO4; 3A4: 10 nM, 25 uM Luc-PPXE. All amounts are reflected in their final concentration, working concentration is 2x.
NADPH regeneration solution: 1.3 mM NADP+, 3.3 mM glucose-6-phosphate, 3.3 mM MgCl2, 0.4 U/mL glucose-6-phosphate dehydrogenase for all isozymes, 200 mM KPO4 for 3A4. Mixture prepared at RT but kept on ice during automated run.
RT incubation in auxilliary plate hotel for 1A2, 2D6, and 3A4; 37C for 2C9 and 2C19.
Keywords: P450, CYP1A2, CYP2C19, CYP2C9, CYP2D6, CYP3A4, Luciferase, MLSMR, MLSCN, NIH Roadmap, qHTS, NCGC
For `Cc1ccc(CNC(=O)C2CC(c3ccccc3[N+](=O)[O-])=NO2)o1` (centres undefined), the AC50 was 6.31 µM (active). On the same count and under the same terms, under `CCN(c1ccc(NC(=O)COC(=O)c2ccc3ccccc3n2)cc1)C(C)C` stands 2.51 µM (active).

`CC(C)COP(=O)(c1ccc(N(C)C)cc1)C(O)c1ccccc1F` (centres undefined): the “activity, negative = inhibition” value is -15.4% (inactive). Same read-out and setting: under `NC(=O)c1ccc(NC(=O)C2CCCO2)cc1` (centres undefined) stands -0.873% (inactive). Consider `O=S(=O)(c1ccccc1)N1CCC2(CCN(Cc3ccccc3)CC2)CC1`, for which the “activity, negative = inhibition” value is -2.85% (inactive). On the same count and under the same terms, under `Nc1ccc(S(=O)(=O)Nc2ccc(Cl)nn2)cc1` stands -7.06% [at 25.6 µM] (inactive); under `C[C@H](CN(C)C)C(=O)c1ccccc1C(=O)O`, -5.91% [at 11.4 µM] (inactive). Turning to `C=CCNS(=O)(=O)c1cccc2cc(C(=O)O)c(O)cc12`, the AC50 is 1.58 µM (active). For `CCOC(=O)C1=C(c2ccccc2)N=c2s/c(=C\c3ccco3)c(=O)n2C1c1cccs1` (centres undefined), the half-maximal activity concentration (AC50) was 6.31 µM (active). With `COCC(=O)N1CCC2(CC1)CCN(C(=O)Nc1cccc(C#N)c1)CC2`, the “activity, negative = inhibition” value is -10.7% (inactive). As to `COc1ccc(NC2=NC(=S)N(c3ccc(C)cc3)C23CCCCC3)cc1`, the “activity, negative = inhibition” value is 9.01% (inactive). As to `Cc1cc2ccccc2c[n+]1CC(O)C[n+]1cc2ccccc2cc1C`, the activity, negative = inhibition is -17.4% [at 11.4 µM] (inactive). Same read-out and setting: with `CCc1c(C)c(C#N)c2nc3ccccc3n2c1N1CCN(c2cc(C)ccn2)CC1` the figure was -11% (inactive).

On to `CN(C)c1ncc2nc(-c3ccccc3)c(=O)n(CCC#N)c2n1`, for which the AC50 is 1.58 µM (active). On to `COc1ccc(OC)c(NC(=O)c2cc3n(n2)C(C(F)(F)F)CC(c2ccc4c(c2)OCO4)N3)c1` (centres undefined), for which the AC50 is 0.316 µM (active). In the case of `CCN(CC)CCOC(=O)[C@@H](c1ccccc1)C1CCCCC1`, the AC50 was 1.26 µM (active). Take `CCCCCn1c(SCc2ccncc2)nc2cc(C(=O)NCc3ccco3)ccc2c1=O`: the AC50 is 4.47 µM (active). Take `C1CNCCOCCNCCN1`: the “activity, negative = inhibition” value was -0.3% (inactive). On the same count and under the same terms, under `Cc1ccc(C(=O)NNC(=O)CSc2nnc(-c3ccncc3)n2-c2ccc(C)cc2)cc1` stands -28.8% (inactive). As to `C[C@H](NC(=O)c1ccc(Cl)c(Cl)c1)c1ccc(-c2ccccc2)cc1`, the AC50 was 0.631 µM (active). For the compound `Cc1cccc(C)c1-n1c(SCC(=O)NCc2ccco2)nc2ccccc2c1=O`, the “activity, negative = inhibition” value is -8.08% (inactive).

Regarding `CC(O)(CS(=O)(=O)Cc1ccccc1Cl)C(=O)Nc1cccc(C(F)(F)F)c1` (centres undefined), the “activity, negative = inhibition” value was -13.5% (inactive). Consider `COc1ncc2nc(-c3cc(F)cc(F)c3)c(=O)n(C[C@H]3CCCO3)c2n1`, for which the AC50 is 3.16 µM (active). For the compound `CCNC(=S)NNC(=O)c1cc(CC(C)C)nc2ccccc12`, the “activity, negative = inhibition” value is -18.6% (inactive). As for `Cc1cnc(CNc2ncncc2-c2ccccc2CN(C)C)cn1`, the AC50 was 12.6 µM (active). On to `NCCSCCC(=O)O`, for which the activity, negative = inhibition is -2.89% [at 11.4 µM] (inactive). Take `C[C@@H](c1ccccc1)N1C(=O)[C@H]2[C@H]3[C@H](O)[C@H](O)C/C(=N/OCc4ccccc4)[C@H]3CC[C@@H]2C1=O`: the activity, negative = inhibition is -3.77% [at 11.4 µM] (inactive). With `Cc1ccc(CNC(=O)CCNS(=O)(=O)c2ccc3c(c2)c(=O)n(C)c(=O)n3C)cc1`, the “activity, negative = inhibition” value is 15.7% (inactive).

For `CC1=N/C(=C\c2ccc([N+](=O)[O-])cc2)C(=O)N1c1ccc(Cl)cc1`, the “activity, negative = inhibition” value is -20.6% (inactive). Still for that read-out and setting: with `CCCCC1CC(/C(C)=N/NC(N)=O)OC1=O` (centres undefined) the figure was -23% (inactive). `COc1ccc2c(=O)c(-c3ccccc3)c(C)oc2c1`: the AC50 was 2.51 µM (active). Turning to `O=C1OCC(c2ccccc2)=C1c1ccc(S(=O)(=O)N2CCOCC2)s1`, the AC50 was 25.1 µM (active). For `COc1cccc([C@H](O)Cn2cc(-c3ccc(CON=C(C)C)cc3)nn2)c1`, the “activity, negative = inhibition” value was -9.27% [at 11.4 µM] (inactive).

Consider `CS(=O)(=O)Nc1cccc(-c2ccc3ncnc(NCc4cccnc4)c3c2)c1`, for which the AC50 is 0.316 µM (active). Still for that read-out and setting: with `COc1ccccc1-c1cncnc1NCc1ccccc1` the figure was 12.6 µM (active). Still for that read-out and setting: under `CCn1c(SCC(=O)Nc2nc3ccc(C)cc3s2)nc2c(c1=O)SC(C)C2` (centres undefined) stands 1.58 µM (active). Take `CCOc1ccc(CC(=O)C2C(=O)CCCC2=O)cc1OCC`: the AC50 is 10 µM (active). Same read-out and setting: under `COc1ccc(-n2c(=O)c(C)nc3cnc(Nc4cccc(OC)c4)nc32)cc1` stands 15.8 µM (active); under `COCCn1c(=O)cnc2cnc(Oc3cccc(Cl)c3)nc21`, 3.16 µM (active). For `C#C[C@]1(O)CC[C@@H]2[C@H]3CCc4cc(OC)ccc4[C@@H]3CC[C@@]21C`, the AC50 is 0.501 µM (active). Consider `O=[N+]([O-])c1cccc2cn[nH]c12`, for which the AC50 is 2.51 µM (active). Same read-out and setting: under `CCOC(=O)c1c(CC(C)C)csc1NC=O` stands 0.224 µM (active); under `O=[N+]([O-])c1cccc2c[nH]nc12`, 2.51 µM (active). Take `Cc1ccccc1Cn1cc(NC(=O)CSc2nc3c(c(C(F)(F)F)n2)CCc2ccccc2-3)cn1`: the AC50 is 7.08 µM (active). Consider `Cc1cc(OC(=O)c2ccc(Cl)cc2)cc(=O)n1C`, for which the AC50 was 25.1 µM (active). With `COc1ccccc1CN1CCC2(CCNCC2)CC1`, the “activity, negative = inhibition” value is -5.13% (inactive). In the case of `O=C(CCNC(=O)c1ccccc1)OCN1C(=O)c2ccccc2C1=O`, the AC50 is 2.24 µM (active). As to `COC(=O)C(NS(=O)(=O)c1ccc(NC(C)=O)cc1)C(C)C` (centres undefined), the “activity, negative = inhibition” value was -19.1% (inactive). As to `CC1(C)N=C(N)N=C(N)N1CCCCc1ccccc1`, the activity, negative = inhibition was -4.32% [at 2.29 µM] (inactive).
